In PubChem BioAssay:
Active and inactive are the calls of the source.

test system: not listed separately; test: CREB reporter modulators under forskolin, primary screen, cell-based, PC12, CRE-LacZ reporter, forskolin-stimulated (AID 1146); conditions: luminescence, 4.5 h, higher = more signal, called active from +8 up or from −8 down;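 further: PC12 cells with 6xCRE LacZ reporter stimulated by forskolin 10 µM; beta-galactosidase reporter signal reflecting CREB driven transcription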

Compound	z-score
OCCCC1=CC(c2ccc(CN3CCCC3)cc2)N(Cc2cc3c(cc2Br)OCO3)CC1 (centres undefined)	0.821 (inactive)
COc1cc2c(cc1O)C(c1cccs1)N(Cc1cc3c(cc1Br)OCO3)CC2 (centres undefined)	0.726 (inactive)
CCCNC(=O)[C@@]1(Sc2ccc(C)cc2)CC(=O)N(C2Cc3ccccc3C2)[C@@H]1c1ccc(CO)cc1I	1.73 (inactive)
CC(C)=C1C(=O)C(c2ccccc2)=C2CN3C(=O)N(CCc4ccccc4)C(=O)[C@]3(Cc3ccc(C(F)(F)F)cc3)[C@H]21	0.96 (inactive)
COc1cccc(C)c1NC(=O)O[C@H]1[C@H](OC(=O)Nc2ccccc2-c2ccccc2)[C@H](OC(=O)Nc2ccccc2-c2ccccc2)[C@@H](OC)O[C@@H]1CO	-0.433 (inactive)
COCCCNC(=O)[C@@]1(CCC(=O)OC(C)(C)C)N=C(c2ccc(OCCCO)cc2)O[C@H]1c1ccccc1N=[N+]=[N-]	-1.71 (inactive)
COc1cc2c(cc1O)C(c1ccc(CN3CCCC3)cc1)N(Cc1cc3c(cc1Br)OCO3)CC2 (centres undefined)	-0.0519 (inactive)
CCCC[C@@H](O)C1=C(COC)C[C@H]2C(=O)N(C)C(=O)[C@H]2[C@H]1CO	-1.18 (inactive)
COC(=O)C(CC#Cc1ccc2c(c1)[C@]1(C(=O)N2)[C@H](c2ccc(O)cc2)N2[C@H](c3ccccc3)[C@H](c3ccccc3)OC(=O)[C@H]2[C@@H]1C(=O)NC[C@H](O)c1ccccc1)C(=O)OC	-0.0638 (inactive)
COC(=O)C1=CC(CCCO)=CC(c2ccc(CN3CCCC3)cc2)N(Cc2cccc(OC(F)(F)F)c2)C=C1C(=O)OC (centres undefined)	-0.727 (inactive)
NC(=O)NCC#Cc1ccc2c(c1)[C@]1(C(=O)N2)[C@H](c2ccccc2OCCO)N2[C@H](c3ccccc3)[C@H](c3ccccc3)OC(=O)[C@H]2[C@@H]1C(=O)O	1.36 (inactive)
COC(=O)[C@@H]1N=C(c2ccc(OCCCO)cc2)O[C@@H]1c1ccccc1	-1.38 (inactive)
C=CCC(OC(C)=O)[C@@H]1[C@@H](N(Cc2cccc3ccccc23)C(=O)Cc2ccc(OC)cc2)c2cc(OCCCO)ccc2N1C(=O)c1ccc(-c2ccccc2)cc1 (some centres undefined)	-0.375 (inactive)
CC(C)[Si]1(C(C)C)OCc2cc(-c3ccc(-c4ccc(Cl)c(Cl)c4)o3)nc(-c3ccccc3)c21	-0.272 (inactive)

molecular target: Streptavidin (Streptomyces avidinii) (UniProt P22629); test: streptavidin binders on small-molecule microarray, primary screen, artefact control for SMM compound annotation, biophysical, 635/667 nm fluorescence (AID 1147); conditions: streptavidin binding, higher = more signal;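 further: signal reflects streptavidin binding to arrayed compounds as a control protein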
Sequence (P22629 whole entry, looked up): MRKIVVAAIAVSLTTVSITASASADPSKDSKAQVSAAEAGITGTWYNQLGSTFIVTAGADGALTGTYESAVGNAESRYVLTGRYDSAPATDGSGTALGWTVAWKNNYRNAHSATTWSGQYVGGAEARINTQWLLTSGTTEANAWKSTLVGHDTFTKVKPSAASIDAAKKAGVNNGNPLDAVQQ

Compound	composite z-score
C=CC[C@H](OC(=O)Nc1ccc(SC)cc1)c1ccc(O)c2ccccc12	1.61
O=C1O[C@@H](c2ccccc2)[C@@H](c2ccccc2)N2[C@@H](c3ccc(OCCO)cc3)[C@]3(C(=O)Nc4ccc(C#CC5=CCCCC5)cc43)[C@@H](C(=O)NC[C@H](O)c3ccccc3)[C@H]12	1.5
O=C1O[C@H](c2ccccc2)[C@H](c2ccccc2)N2[C@H]1[C@@H](C(=O)O)[C@]1(C(=O)Nc3ccc(C#CCCO)cc31)[C@H]2c1ccccc1OCCO	-0.18
CC(C)c1ccc(NN2C(C(O)c3ccc(C#N)cc3)C=CC3C(=O)N(c4ccccc4)C(=O)C32)cc1 (centres undefined)	1.96
C[N+](C)(C)CCCC[C@@H]1NC(=O)[C@@H]2C[C@H](C(=O)NCCCCCCN)[C@H](c3cccc(OCCO)c3)N2C1=O	1.67
CC(C)[Si]1(C(C)C)OCc2cc(C3CC3)nc(-c3ccc(Oc4ccccc4)cc3)c21	-0.502
COCCOC(=O)N1C(=O)[C@@]2(c3cc(C#CC4(O)CCCCCC4)ccc31)[C@H](c1ccc(O)cc1)N1[C@H](c3ccccc3)[C@H](c3ccccc3)OC(=O)[C@H]1[C@@H]2C(=O)N1CCN(c2ncccn2)CC1	1.33
COC(=O)c1c(CC[C@@H](CO)NC(=O)N[C@@H](C)Cn2cc(-c3ccccn3)nn2)oc(C(C)=O)c1C(=O)OC	-0.893
CCOC(=O)[C@@H]1CCCCN1C(=O)C(=O)OC	-0.0957
CN(C)c1ccc(C(O)C2C=CC3C(=O)NC(=O)C3N2Nc2ccccn2)cc1 (centres undefined)	0.0863
CC#CCO[Si](C#Cc1ccccc1)(C(C)C)C(C)C	-1.07
CC(=O)N1CC2(CC2)CC1c1ccccc1 (centres undefined)	0.547
COCCOC(=O)N1C(=O)[C@@]2(c3cc(C#CCC(C(=O)OC)C(=O)OC)ccc31)[C@H](c1ccc(OCCO)cc1)N1[C@H](c3ccccc3)[C@H](c3ccccc3)OC(=O)[C@H]1[C@@H]2C(=O)N1CCc2cc(OC)c(OC)cc2C1	0.918
C=CCC(OC(C)=O)[C@@H]1[C@@H](N(Cc2cccc3ccccc23)C(=O)Cc2ccc(F)cc2)c2cc(OCCCO)ccc2N1C(=O)c1ccc2ccccc2c1 (some centres undefined)	0.0722
CN1C2C=C(CCCO)C(C3C(=O)N(C(N)=O)C(=O)C32)C1C1CC1 (centres undefined)	-0.0742
CCCN1C(=O)[C@]2(Cc3ccccc31)N=C(c1ccc(OCCCO)cc1)O[C@@H]2c1ccccc1	0.899
NCCCCCNC(=O)[C@@H]1C[C@@H]2C(=O)N[C@@H](CCCCN)C(=O)N2[C@@H]1c1ccc(O)cc1	0.811
Cc1ccc(C(C)CC(O)C2C=CC3C(=O)N(c4ccccc4)C(=O)C3N2Nc2ccccc2)o1 (centres undefined)	1.19

Compound	composite z-score
CCCNC(=O)[C@@H]1c2ccccc2C(=O)N(Cc2ccc(OC(F)(F)F)cc2)[C@H]1c1ccc(CO)cc1	-0.127
CC(C)C(CO)N1C(=O)[C@@H]2[C@H]3C(=O)OCC=C[C@H]3OC23C=CCN(c2ccc(Cl)cc2)C(=O)[C@@H]13 (some centres undefined)	-0.446
CC(C)c1ccc(NN2C(C(O)c3ccc(F)cc3)C=CC3C(=O)N(c4ccccc4)C(=O)C32)cc1 (centres undefined)	1.7
OCCCC1=CC(c2ccc(CN3CCCC3)cc2)N(Cc2cc3c(cc2Br)OCO3)CC1 (centres undefined)	0.0246
COc1cc2c(cc1O)C(c1cccs1)N(Cc1cc3c(cc1Br)OCO3)CC2 (centres undefined)	2.07
CCCNC(=O)[C@@]1(Sc2ccc(C)cc2)CC(=O)N(C2Cc3ccccc3C2)[C@@H]1c1ccc(CO)cc1I	0.419
CC(C)=C1C(=O)C(c2ccccc2)=C2CN3C(=O)N(CCc4ccccc4)C(=O)[C@]3(Cc3ccc(C(F)(F)F)cc3)[C@H]21	0.37
COc1cccc(C)c1NC(=O)O[C@H]1[C@H](OC(=O)Nc2ccccc2-c2ccccc2)[C@H](OC(=O)Nc2ccccc2-c2ccccc2)[C@@H](OC)O[C@@H]1CO	1.26
COCCCNC(=O)[C@@]1(CCC(=O)OC(C)(C)C)N=C(c2ccc(OCCCO)cc2)O[C@H]1c1ccccc1N=[N+]=[N-]	2.07
COc1cc2c(cc1O)C(c1ccc(CN3CCCC3)cc1)N(Cc1cc3c(cc1Br)OCO3)CC2 (centres undefined)	0.881
CCCC[C@@H](O)C1=C(COC)C[C@H]2C(=O)N(C)C(=O)[C@H]2[C@H]1CO	0.45
COC(=O)C(CC#Cc1ccc2c(c1)[C@]1(C(=O)N2)[C@H](c2ccc(O)cc2)N2[C@H](c3ccccc3)[C@H](c3ccccc3)OC(=O)[C@H]2[C@@H]1C(=O)NC[C@H](O)c1ccccc1)C(=O)OC	0.379
COC(=O)C1=CC(CCCO)=CC(c2ccc(CN3CCCC3)cc2)N(Cc2cccc(OC(F)(F)F)c2)C=C1C(=O)OC (centres undefined)	0.644
NC(=O)NCC#Cc1ccc2c(c1)[C@]1(C(=O)N2)[C@H](c2ccccc2OCCO)N2[C@H](c3ccccc3)[C@H](c3ccccc3)OC(=O)[C@H]2[C@@H]1C(=O)O	0.333
COC(=O)[C@@H]1N=C(c2ccc(OCCCO)cc2)O[C@@H]1c1ccccc1	-0.913
C=CCC(OC(C)=O)[C@@H]1[C@@H](N(Cc2cccc3ccccc23)C(=O)Cc2ccc(OC)cc2)c2cc(OCCCO)ccc2N1C(=O)c1ccc(-c2ccccc2)cc1 (some centres undefined)	0.107
CC(C)[Si]1(C(C)C)OCc2cc(-c3ccc(-c4ccc(Cl)c(Cl)c4)o3)nc(-c3ccccc3)c21	-0.832
